RecA splice inh = inhibitors of M. tuberculosis RecA intein splicing. P9WHJ3. cell-free RecA intein splicing, fluorescence. inhibition, % (concentration not given with the values). hit rate 0.75% among 290,000. AID 2221; in the data active = inhibition above about 30%;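 note: 0% = vehicle wells and 100% = reference inhibitor control wells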
GDH-TPI counter-1 = inhibits GDH-TPI coupling enzymes, artifact for Mtb FBA screen; hit rate 1.2% among 360,000; GDH-TPI coupled enzyme counterscreen, NADH absorbance; inhibition, % at 4.8 µM; AID 588335; in the data active = inhibition above about 30%;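 note: 0% = DMSO wells and 100% = wells lacking the enzyme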
Mtb betalactam = beta-lactam sensitization of Mtb H37Rv | M. tuberculosis H37Rv growth with meropenem, percent inhibition | inhibition, % at 25 µM | hit rate 0.27% among 330,000; call rule not given here;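 note: growth measured after seven days incubation then overnight dye step; 0% = bacteria only wells and 100% = bacteria with antibiotic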
CCHF vOTU inh = blocks the CCHF virus ovarian tumor domain protease; inhibition, % at 11.5 µM; hit rate 0.55% among 370,000; CCHFV vOTU protease, Pep-AMC fluorescence; in the data active = inhibition above about 30%; note: 0% = vehicle wells with enzyme and 100% = no enzyme wells
Mtb FBA inh = Mtb fructose-bisphosphate aldolase inhibition; inhibition, % at 1 µM; hit rate 2.3% among 360,000; purified M. tuberculosis FBA, fluorescence read-out; P9WQA3;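 note: 0% = vehicle and 100% = reference inhibitor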
Target sequence (P9WQA3 whole entry, looked up): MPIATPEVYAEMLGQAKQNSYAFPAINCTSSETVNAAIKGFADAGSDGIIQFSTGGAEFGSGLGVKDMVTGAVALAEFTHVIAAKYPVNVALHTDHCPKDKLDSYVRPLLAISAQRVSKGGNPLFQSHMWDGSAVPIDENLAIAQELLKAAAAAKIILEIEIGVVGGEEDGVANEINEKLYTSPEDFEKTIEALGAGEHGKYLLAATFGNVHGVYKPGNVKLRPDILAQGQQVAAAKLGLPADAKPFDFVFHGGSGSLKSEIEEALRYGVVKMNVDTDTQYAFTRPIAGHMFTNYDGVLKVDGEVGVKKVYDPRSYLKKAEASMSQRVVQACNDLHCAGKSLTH
Mtb FBA inh conf = confirmation of M. tuberculosis fructose-bisphosphate aldolase inhibitors; shares compounds with Mtb FBA inh; purified M. tuberculosis FBA, fluorescence read-out; inhibition, % at 1 µM; hit rate 78% among 5,600; AID 651616;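 note: 0% = vehicle wells and 100% = reference inhibitor wells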
GDH-TPI counter-2 = inhibits GDH-TPI coupling enzymes, flagging Mtb FBA hits | shares compounds with Mtb FBA inh | GDH-TPI coupled enzyme counterscreen, fluorescence | inhibition, % at 1 µM | hit rate 81% among 5,600; in the data active = inhibition above about 10%
GDH-TPI DR = GDH-TPI dose response counter-screen for Mtb FBA. IC50, µM. hit rate 79% among 170. shares compounds with Mtb FBA inh. GDH-TPI coupled enzyme assay, fluorescence, artifact counterscreen; call rule not given here
* marks the source's active call; other numbers are inactive results; u = inconclusive; x = no result given; + = active, no number. Compounds with a hit are over-represented: about 4.2% of the library has one in this group of screens. Cut-off read from the data, not from the text of the source, unless noted: active = inhibition above about 27%; inactive = the rest.

SMILES	RecA splice inh	GDH-TPI counter-1	Mtb betalactam	CCHF vOTU inh	Mtb FBA inh	Mtb FBA inh conf	GDH-TPI counter-2	others
COc1ccccc1NC(=O)C(C)OC(=O)C1CC(=O)N(Cc2ccco2)C1 (stereo unspecified)	x	13.7	x	-7.4	2.2	x	x
Cc1cc(/C=C(/C#N)C(=O)O)c(C)n1CCC(C)C	-3.1	25.2	2.7	7.5	-0.9	x	x
O=C(CNCc1ccccc1[N+](=O)[O-])N1CCC2(CC1)OCCO2	x	x	x	1.9	x	x	x
COC(=O)[C@]12C[C@H](CC(=O)NCc3ccccc3)C(=O)N(CCc3ccc(OC)c(OC)c3)C1=C[C@H](C(C)C)O[C@@H]2C1CC1	x	x	x	4.9	x	x	x
O=C(CN(c1ccccn1)S(=O)(=O)c1ccc(F)cc1)Nc1ccc(F)cc1F	0.5	6.0	6.4	-25.0	34.7*	116.9*	90.1*
Cc1ccc(S(=O)(=O)Nc2ccccc2C(=O)Nc2ccc(S(=O)(=O)Nc3nccc(C)n3)cc2)cc1	2.0	8.6	0.1	3.1	66.2*	35.0*	20.2*
CCC(C)Sc1cccc(-c2nc3ccc(C)cn3c2NCc2ccccc2)c1 (stereo unspecified)	11.9	15.0	25.1	-3.4	38.8*	0.6	0.7
CCOc1ccc2cc(C(=O)NCc3ccccc3)c(=N)oc2c1	-0.5	9.7	-0.8	-35.4	40.9*	52.7*	35.2*
O=C(Nc1ccc(Cl)cc1)Nc1ccccc1C(=O)O	-2.6	1.9	0.3	-5.3	54.4*	-1.2	-2.8
O=C(Nc1ccccc1)C1CCN(S(=O)(=O)c2cccs2)CC1	x	5.4	-5.3	4.2	7.8	x	x
CCOC(=O)COc1c(OC)cc(Cl)cc1C1Nc2ccccc2C(=O)N1c1ccc(F)cc1 (stereo unspecified)	8.6	8.7	4.2	-54.5	33.2*	24.1	12.2*
CC1(C)CC(=O)c2cc(OCC(=O)N3CCOCC3)ccc2O1	-16.2	14.9	-6.3	-100.2	48.4*	+	+
O=C(N[C@H](C(=O)N1CCC[C@H]1C(=O)NCc1ccccc1)c1ccccc1)c1ccccc1	x	x	x	-4.3	x	x	x
O=C(NCCCN1CCOCC1)c1ccc2c(c1)N(Cc1ccc(F)cc1)CCS2	-3.8	10.9	-16.4	-175.8	94.0*	178.2*	133.6*
CC(C)CCNc1c(-c2cccs2)nc2ccccn12	-43.3	8.9	-3.4	-46.7	46.4*	37.5*	20.7*
Cc1cn2c(nc(=O)c3cccnc32)s1	-0.5	15.4	2.6	-29.7	36.3*	107.1*	86.7*
Cc1ccsc1/C=N/Nc1nc2ccccc2s1	1.5	20.1	-2.5	8.0	0.0	x	x
Cc1ccc(CN2CCSc3ccc(C(=O)NCc4ccccn4)cc32)cc1	4.3	15.6	-4.1	-68.4	65.6*	96.8*	66.6*
Cc1nn(-c2ccc(F)cc2)c2sc(C(=O)OC3CCOC3=O)cc12 (stereo unspecified)	-4.5	8.4	3.7	1.8	86.0*	74.2*	59.0*
CCC(=O)Nc1ccc2c(c1)C(=O)N(C)[C@@H]1CC[C@@H](CC(=O)OC)O[C@H]1CO2	x	x	x	-1.0	x	x	x
COc1ccc(N/C=C(\C#N)c2ccc(OCCCF)cc2)cc1	-0.9	27.6	10.2	5.5	-3.2	x	x
COc1ccc(OC)c(S(=O)(=O)Nc2ccc3c(c2)n(C)c(=O)n3C)c1	-7.7	1.5	-2.5	6.3	62.2*	140.3*	93.3*
CCN(CC)c1ccc(N=Cc2c(O)n(Cc3ccccc3)c(=O)[nH]c2=O)cc1	-6.0	0.9	-2.9	9.1	3.1	x	x
COC(=O)C1=C(C)N(Cc2cccc(C(F)(F)F)c2)C(=NCc2cc(OC)c(OC)c(OC)c2)NC1c1ccc(F)cc1 (stereo unspecified)	x	x	x	22.5	x	x	x
CCN(C(=S)Nc1cc(S(=O)(=O)N2CCOCC2)ccc1Cl)c1cccc2ccccc12	24.4	-1.1	1.1	1.9	48.2*	82.1*	56.2*
SMILES	RecA splice inh	GDH-TPI counter-1	Mtb betalactam	CCHF vOTU inh	Mtb FBA inh	Mtb FBA inh conf	GDH-TPI counter-2	others
Cc1[nH]n(-c2ccccc2)c(=O)c1C=Nc1cnc2ccccc2c1	-2.9	20.4	98.7	-26.5	34.0*	12.7	0.1
CCN(CC)C(=O)[C@H]1C[C@H](CC(=O)NCc2ccc(OC)c(OC)c2)C(=O)N2CCc3c([nH]c4cc(-c5ccco5)ccc34)[C@]12C	x	16.4	x	-21.4	46.1*	144.2*	104.6*
CCOC(CCNC(=O)c1cn(CCOC)c(=O)c2c1c1ccccc1n2C)OCC	0.0	5.2	-1.2	-13.3	29.8*	77.2*	65.8*
O=c1cc(-c2cccnc2)oc2c1ccc1ccccc12	0.6	0.0	93.8	-21.3	44.9*	+	186.3*
CCCCC[C@@H](C)N1C[C@@H](COCc2ccccc2)Oc2cc(N3CCC[C@H]3CO)ccc2S1(=O)=O	x	x	x	27.6	x	x	x
O=C(/C=C/Nc1ccc(S(=O)(=O)Nc2cnc3ccccc3n2)cc1)c1ccccc1	-2.8	16.5	-8.0	-9.7	2.1	x	x
COc1cccc(Cn2cc(COC(=O)N3CCOCC3)nn2)c1	x	x	x	-3.4	x	x	x
COC(=O)[C@H](CC(C)C)N(Cc1cn(CC2CCCCC2)nn1)S(=O)(=O)c1ccccc1Br	x	x	x	16.5	x	x	x
CCCCc1cc(=O)oc2c(CN(C)C)c(O)c(Cl)cc12	-68.9	12.5	u	-312.1	x	x	x
COc1ccc(-c2cn3cc(C(=O)NN)ccc3n2)cc1	-2.2	4.3	4.5	-69.6	41.8*	88.6*	78.0*
COC(=O)C1=C(C)N(Cc2cccc(C(F)(F)F)c2)C(=NCc2ccc(C(F)(F)F)cc2)NC1c1ccccc1C(F)(F)F (stereo unspecified)	x	x	x	11.5	x	x	x
CN1CCc2c(sc3nc(NCCO)n(-c4cccc(Cl)c4)c(=O)c23)C1	-5.7	22.8	-6.9	-42.9	70.6*	108.6*	87.6*
ClC1(Cl)CC1CSc1nc2ccccc2[nH]1 (stereo unspecified)	7.1	0.0	1.3	-24.1	33.1*	88.2*	85.0*
O=C(CSc1nnc(-c2ccco2)n1Cc1ccco1)c1ccc([N+](=O)[O-])cc1	x	x	x	8.3	x	x	x
CC1(NC(=O)c2ccc(C#Cc3cccc(F)c3)cn2)COC1	x	x	x	-1.5	x	x	x
COc1ccc2ccc(=O)oc2c1CC(O)C(C)(C)O (stereo unspecified)	-3.4	13.7	-6.2	-35.6	66.2*	3.5	-4.8
Cn1c(=O)c2cc(NC(=O)Nc3cccnc3)ccc2n1-c1ccc(C(C)(C)C)cc1	x	5.5	x	0.7	31.2*	26.9	14.4*
O=C(Nc1ccc(N2CCOCC2)cc1)c1cc(-c2ccncc2)nc2ccccc12	-0.1	12.5	-3.4	9.6	0.6	x	x
O=C1N2Cc3ccccc3C2CS(=O)(=O)N1CCc1ccccc1 (stereo unspecified)	x	x	x	-5.7	x	x	x
Cc1c(Nc2nc3ccccc3nc2N2CCN(c3ccccc3)CC2)c(=O)n(-c2ccccc2)n1C	-1.9	8.2	20.6	-0.5	1.3	x	x
COc1ccc(-c2noc(C3CCCN(C(=O)c4cccc(C)c4)C3)n2)cc1 (stereo unspecified)	1.4	-4.1	2.3	2.1	77.9*	115.1*	76.5*
Cc1ccc(NC(=O)CN(C)CC(=O)Nc2ccccc2C(=O)Nc2ccccc2)cc1	-0.1	0.3	2.1	-13.4	73.0*	6.5	-3.8
